Test results published in PubChem BioAssay AID1159580 (chemical genetic matrix, 2015).
The campaign covered roughly 5,500 compounds. About 2,000 (36%) were called active. Roughly 18% stayed inconclusive and do not appear here. The list shows a part of the results. A number with no mark means an inactive call. Rule as the data show it: active = normalized growth mostly below about 0.91 (no sharp cut-off); inconclusive = no clear call, values can overlap the other calls; inactive = mostly above about 0.92.

Test: chemical genetic growth profiling, strain panel (AID 1159580);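 also: tested at 20 µM; growth read once vehicle control cultures reached saturation at 30 °C; 1 = growth at the plate median or of vehicle wells; lower values mean less growth of the strain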
Conditions: S. cerevisiae deletion strains, growth OD

## O=C(Oc1cccc2[nH]ccc12)c1ccc(C(F)(F)F)cc1
Locus YAR019C, strain CDC15, hits give low values
  normalized growth: 0.968
Locus YBL105C, strain PKC1, hits give low values
  normalized growth: 0.97
Locus YBR135W, strain CKS1, hits give low values
  normalized growth: 0.974
Locus YBR136W, strain MEC1, hits give low values
  normalized growth: 0.968
Locus YBR160W, strain CDC28, hits give low values
  normalized growth: 0.974
Locus YDL017W, strain CDC7, hits give low values
  normalized growth: 0.965
Locus YDL028C, strain MPS1, hits give low values
  normalized growth: 0.974
Locus YDL101C, strain DUN1, hits give low values
  normalized growth: 0.984
Locus YDL108W, strain KIN28, hits give low values
  normalized growth: 0.971
Locus YDL132W, strain cdc53, hits give low values
  normalized growth: 0.973
Locus YDL214C, strain PRR2, hits give low values
  normalized growth: 0.82
Locus YDR052C, strain DBF4, hits give low values
  normalized growth: 0.972
Locus YDR054C, strain cdc34, hits give low values
  normalized growth: 0.961
Locus YDR226W, strain ADK1, hits give low values
  normalized growth: 0.956
Locus YDR477W, strain SNF1, hits give low values
  normalized growth: 0.814
Locus YER123W, strain YCK3, hits give low values
  normalized growth: 0.702
Locus YER133W, strain GLC7, hits give low values
  normalized growth: 0.775
Locus YFL009W, strain cdc4, hits give low values
  normalized growth: 0.966
Locus YFL029C, strain CAK1, hits give low values
  normalized growth: 0.968
Locus YFR003C, strain YPI1, hits give low values
  normalized growth: 0.966
Locus YFR019W, strain FAB1, hits give low values
  normalized growth: 0.855
Locus YFR028C, strain CDC14, hits give low values
  normalized growth: 0.955
Locus YGR040W, strain KSS1, hits give low values
  normalized growth: 0.805
Locus YGR052W, strain FMP48, hits give low values
  normalized growth: 0.763
Locus YGR092W, strain DBF2, hits give low values
  normalized growth: 0.634
Locus YHR030C, strain SLT2, hits give low values
  normalized growth: 0.454 (active)
Locus YHR079C, strain IRE1, hits give low values
  normalized growth: 0.607
Locus YHR082C, strain KSP1, hits give low values
  normalized growth: 0.857
Locus YHR205W, strain SCH9, hits give low values
  normalized growth: 0.862
Locus YIL147C, strain SLN1, hits give low values
  normalized growth: 0.962
Locus YJL095W, strain BCK1, hits give low values
  normalized growth: 0.645
Locus YJL128C, strain PBS2, hits give low values
  normalized growth: 0.933
Locus YJL157C, strain FAR1, hits give low values
  normalized growth: 0.807
Locus YJR016C, strain ILV3, hits give low values
  normalized growth: 0.966
Locus YJR066W, strain TOR1 (second series), hits give low values
  normalized growth: 0.699
Locus YJR066W, strain TOR1, hits give low values
  normalized growth: 0.679
Locus YKL048C, strain ELM1, hits give low values
  normalized growth: 0.786 (active)
Locus YKL067W, strain YNK1, hits give low values
  normalized growth: 0.827
Locus YKL101W, strain HSL1, hits give low values
  normalized growth: 0.788
Locus YKL193C, strain SDS22, hits give low values
  normalized growth: 0.964
Locus YKL203C, strain TOR2, hits give low values
  normalized growth: 0.831
Locus YLR113W, strain HOG1, hits give low values
  normalized growth: 0.754 (active)
Locus YLR133W, strain CKI1, hits give low values
  normalized growth: 0.822
Locus YLR403W, strain SFP1, hits give low values
  normalized growth: 0.831
Locus YML070W, strain DAK1, hits give low values
  normalized growth: 0.791
Locus YMR001C, strain CDC5, hits give low values
  normalized growth: 0.964
Locus YMR205C, strain PFK2 (second series), hits give low values
  normalized growth: 0.862
Locus YMR277W, strain FCP1, hits give low values
  normalized growth: 0.96
Locus YNL006W, strain LST8, hits give low values
  normalized growth: 0.969
Locus YNL020C, strain ARK1, hits give low values
  normalized growth: 0.763
Locus YNL161W, strain CBK1, hits give low values
  normalized growth: 0.987
Locus YNL183C, strain NPR1, hits give low values
  normalized growth: 0.769
Locus YNL207W, strain RIO2, hits give low values
  normalized growth: 0.97
Locus YNL222W, strain SSU72, hits give low values
  normalized growth: 0.976
Locus YNL307C, strain MCK1 (second series), hits give low values
  normalized growth: 0.859
Locus YOL078W, strain AVO1, hits give low values
  normalized growth: 0.978
Locus YOL136C, strain PFK27, hits give low values
  normalized growth: 0.815
Locus YOR061W, strain CKA2, hits give low values
  normalized growth: 0.603 (active)
Locus YOR119C, strain RIO1, hits give low values
  normalized growth: 0.887
Locus YOR231W, strain MKK1, hits give low values
  normalized growth: 0.755
Locus YOR329C, strain SCD5, hits give low values
  normalized growth: 0.97
Locus YPL031C, strain PHO85, hits give low values
  normalized growth: 0.809
Locus YPL153C, strain RAD53, hits give low values
  normalized growth: 0.757
Locus YPL204W, strain HRR25, hits give low values
  normalized growth: 0.778
Locus YPL209C, strain IPL1, hits give low values
  normalized growth: 0.965
Locus YPL256C, strain CLN2, hits give low values
  normalized growth: 0.75 (active)
Locus YPR025C, strain CCL1, hits give low values
  normalized growth: 0.975
Locus YPR106W, strain ISR1, hits give low values
  normalized growth: 0.972
Locus YPR111W, strain DBF20, hits give low values
  normalized growth: 0.937
Strain NNK1, hits give low values
  normalized growth: 0.961
Strain TSCII, hits give low values
  normalized growth: 0.967

## CC(C)NC[C@H](O)COc1cccc2[nH]ccc12
Locus YAL013W, strain DEP1, hits give low values
  normalized growth: 0.999
Locus YAL040C, strain CLN3, hits give low values
  normalized growth: 0.984
Locus YCL061C, strain MRC1 (second series), hits give low values
  normalized growth: 1.01
Locus YDR363W, strain ESC2, hits give low values
  normalized growth: 0.994
Locus YER002W, strain NOP16, hits give low values
  normalized growth: 0.969
Locus YNL153C, strain GIM3, hits give low values
  normalized growth: 1.01
Locus YNL175C, strain NOP13, hits give low values
  normalized growth: 1.01
Locus YNL197C, strain WHI3, hits give low values
  normalized growth: 1.01
Locus YNL224C, strain SQS1, hits give low values
  normalized growth: 1.01
Locus YNL322C, strain KRE1, hits give low values
  normalized growth: 0.999
Locus YOR083W, strain WHI5 (second series), hits give low values
  normalized growth: 1.05
Locus YPL241C, strain CIN2, hits give low values
  normalized growth: 1
